Screening data: PubChem, several laboratories
PLC-beta3 inh: human PLC-beta3 inhibitors, primary screen, biochemical, fluorescence; actives 0.18% (n = 370,000); inhibition, % at 12.2 µM; Purified PLC-beta3, fluorogenic substrate; AID 720704, 2013; in the data active means inhibition above about 11%;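 further: 0% = median of compound wells on plate and 100% = full blocker control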
ADAM17 inh: ADAM17 inhibitors, primary screen, biochemical, QFRET; recombinant ADAM17, EDANS/DABCYL FRET peptide cleavage; inhibition, % at 6.95 µM; actives 0.83% (n = 370,000);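 active means inhibition above the mean of compounds lying between control limits plus 3 SD, set per campaign, cut at about 8.5% in these data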;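 further: 0% = DMSO-only wells as the low control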
Target sequence (P78536 215-824 limits assumed): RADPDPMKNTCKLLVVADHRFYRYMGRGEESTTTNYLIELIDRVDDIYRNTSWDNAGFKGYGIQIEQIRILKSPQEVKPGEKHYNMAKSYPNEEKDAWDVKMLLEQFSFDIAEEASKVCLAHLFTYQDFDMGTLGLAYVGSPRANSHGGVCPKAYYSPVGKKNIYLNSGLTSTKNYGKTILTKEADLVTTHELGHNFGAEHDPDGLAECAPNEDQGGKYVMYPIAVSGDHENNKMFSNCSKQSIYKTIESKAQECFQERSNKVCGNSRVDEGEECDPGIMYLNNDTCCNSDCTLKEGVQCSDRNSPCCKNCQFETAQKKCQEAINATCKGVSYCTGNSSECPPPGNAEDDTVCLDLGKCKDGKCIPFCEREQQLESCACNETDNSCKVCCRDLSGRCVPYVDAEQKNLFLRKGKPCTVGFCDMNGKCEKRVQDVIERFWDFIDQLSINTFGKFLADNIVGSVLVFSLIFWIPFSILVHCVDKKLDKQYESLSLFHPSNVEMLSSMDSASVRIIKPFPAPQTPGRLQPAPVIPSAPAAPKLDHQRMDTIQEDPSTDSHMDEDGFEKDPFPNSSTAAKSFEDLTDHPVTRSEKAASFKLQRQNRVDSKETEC
ADAM10 inh: human ADAM10 inhibitors, primary screen, biochemical, QFRET, HTS; recombinant ADAM10, EDANS/DABCYL FRET peptide cleavage, 3 h; inhibition, % at 7 µM; actives 0.62% (n = 370,000);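 active means inhibition above a per-campaign cutoff equal to the mean of compounds falling between control-based bounds plus 3 SD, cut at about 20% in these data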;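 further: 0% = DMSO wells while the 100% control is not disclosed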
Rce1 inh: yeast Rce1p protease inhibitors, primary screen, biochemical, fluorescence, cell-free homogeneous; actives 0.27% (n = 290,000); yeast membranes, quenched prenylated peptide cleavage fluorescence; calls only; AID 2563, 2010;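 active means fall in fluorescence gain of 50% or more versus controls, with final raw signal at or below 3038400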;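 further: plate controls were neutral control wells for no effect and wells lacking membranes for full effect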
PLCg1 inh: PLC-gamma1 enzyme inhibitors, primary screen, biochemical, fluorescence, purified enzyme; 1-phosphatidylinositol 4,5-bisphosphate phosphodiesterase gamma-1 (Homo sapiens), P19174; fluorogenic substrate; inhibition, % at 12.2 µM; actives 0.84% (n = 370,000); AID 720700, 2013; in the data active means inhibition above about 9.5%
ADAM10 counter: ADAM10 inhibitors, counter-screen for ADAM17 exosite inhibitor project, biochemical, FRET, human ADAM10 | shares compounds with ADAM17 inh | recombinant ADAM10, EDANS/DABCYL FRET peptide cleavage, 3 h | inhibition, % at 6.95 µM | actives 47% (n = 2,900) | AID 743256, 2014;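 active means mean inhibition over the triplicate runs exceeds the activity threshold set in the earlier primary screen, cut at about 20% in these data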;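 further: 0% = DMSO wells and 100% = marimastat wells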
ADAM17 confirm: ADAM17 inhibitors, hit retest, confirmation, biochemical, QFRET peptide cleavage; shares compounds with ADAM17 inh; actives 65% (n = 2,900); recombinant ADAM17, EDANS/DABCYL QFRET peptide cleavage; AID 743257, 2014; inhibition, % at 6.95 µM;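 active means mean inhibition across replicates above the hit cutoff set in the primary screen, cut at about 8.5% in these data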;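 further: 0% = DMSO wells and 100% = marimastat wells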
* marks the source's active call; other numbers are inactive results; i = inactive; . = no result shown. In the library only some 2.1% were active in any assay of this set; here they are far more common.

SMILES | PLC-beta3 inh | ADAM17 inh | ADAM10 inh | Rce1 inh | PLCg1 inh | ADAM10 counter | ADAM17 confirm
Cc1c(C(=O)N2CCN(S(=O)(=O)c3ccccc3)CC2)oc2ccc(Br)cc12 | -1 | 10* | 12 | . | 6 | 24* | 14*
CCOC(=O)C1=CCN(S(=O)(=O)c2ccc(C)cc2)C1c1cccs1 (stereo unspecified) | 4 | 11* | 17 | . | 6 | 6 | 7
O=C(COC(=O)c1ccc(Br)o1)Nc1cccc(S(=O)(=O)N2CCCCCC2)c1 | 1 | 9.8* | 12 | i | 1 | 26* | 15*
O=C(c1ccco1)N1CCN(Cc2nnnn2C2CCCCC2)CC1 | -4 | -1 | -1 | i | -2 | . | .
Cc1onc(-c2ccccc2)c1C(=O)Nc1ccc(Cl)c(S(=O)(=O)N2CCOCC2)c1 | -3 | 11* | -4 | . | 7 | 10 | 6
COc1ccc(S(=O)(=O)NCCN2CCOCC2)cc1[N+](=O)[O-] | -5 | -2 | 4 | i | -1 | . | .
O=C(COC(=O)[C@H](Cc1c[nH]c2ccccc12)NC(=O)c1ccc(Cl)cc1)Nc1ccc2c(c1)OCO2 | -5 | 13* | 15 | i | 1 | 36* | 20*
COc1cccc(CC2(CO)CCCN(Cc3ccc(OC)c(C)c3OC)C2)c1 (stereo unspecified) | -1 | -6 | -6 | i | -2 | . | .
COc1ccc(-c2cc(C(F)(F)F)nc(SCC(=O)NCCCN3CCOCC3)n2)cc1 | -172 | -119 | -383 | . | -156 | . | .
COc1ccc(C2C3=C(N=C4SCC(=O)N42)c2ccccc2CC3)cc1OC (stereo unspecified) | -42 | 9.3* | 14 | i | -24 | -2 | 2
COc1cc2c(cc1OC)C(c1cccs1)N(C(=O)c1cccc(S(=O)(=O)N(C)C)c1)CC2 (stereo unspecified) | -8 | 0 | 3 | i | -11 | . | .
O=C1Cc2cc(NS(=O)(=O)c3ccc([N+](=O)[O-])cc3)cc3c2N1CCC3 | -5 | -2 | -7 | i | 1 | . | .
CN(CC(=O)NCC(=O)Nc1ccc(F)cc1)C1CCS(=O)(=O)C1 (stereo unspecified) | -10 | -1 | -10 | . | 4 | . | .
O=C(CN1CCC(NC(=O)NC2CCCC2)CC1)Nc1ccc2c(c1)OCCO2 | -2 | 0 | -3 | . | 4 | . | .
CN1CC(c2ccccc2)C2(SC(=S)N(Cc3ccco3)C2=O)C12C(=O)Nc1ccccc12 (stereo unspecified) | 0 | 10* | 26* | i | 0 | 37* | 24*
CC(C)C[C@H](NC(=O)c1nc[nH]c1C(=O)NC(c1ccccc1)c1ccccc1)C(=O)OC(C)(C)C | 6 | 2 | 7 | i | 4 | . | .
NS(=O)(=O)c1ccc(NC(=O)N[C@@H](Cc2ccccc2)C(=O)O)cc1 | 5 | 9.8* | 0 | i | 4 | 11 | 8
Cc1ccc(NC2=C(Cl)C(=O)OC2OC(=O)c2ccc(C)cc2)cc1 (stereo unspecified) | -5 | 9.0* | 2 | i | -6 | 17 | 12*
O=C(CSc1nnc(-c2ccccc2)n1-c1ccccc1)NN=C/C=C\c1ccccc1[N+](=O)[O-] | 4 | 8.8* | 14 | . | 8 | 30* | 16*
CCOC(=O)c1c(NC(=O)Cn2nc(C(F)F)cc2C(F)F)sc(C)c1C | 0 | 9.1* | 18 | i | 3 | 18 | 12*
CCN(CC)C(=O)C1=C(C)N(Cc2ccc(C(C)(C)C)cc2)C(=O)C(CC(=O)NCCCCc2ccccc2)C1 (stereo unspecified) | 0 | 9.8* | 16 | . | 2 | 20 | 8
CC1(C)CC(=O)C2=C(C1)NC(=O)CC2 | -4 | -6 | -19 | . | -7 | . | .
CC(=O)Nc1ccc(NC(=O)C(C)OC(=O)c2ccc(S(=O)(=O)N3CCCCCC3)cc2)cc1 (stereo unspecified) | 5 | -1 | 3 | . | 1 | . | .
CCN(CC)S(=O)(=O)c1cccc(NC(=O)CCSc2ccc(Cl)cc2)c1 | -4 | 9.2* | 10 | i | -2 | 37* | 17*
COC(=O)CN1C(=O)C2(C(C#N)=C(N)Oc3n[nH]c(-c4cccs4)c32)c2ccccc21 (stereo unspecified) | -6 | -2 | -1 | i | 4 | . | .
SMILES | PLC-beta3 inh | ADAM17 inh | ADAM10 inh | Rce1 inh | PLCg1 inh | ADAM10 counter | ADAM17 confirm
CCOC(=O)Nc1ccc2c(COC(=O)C(NS(=O)(=O)c3ccc(Cl)cc3)C(C)O)cc(=O)oc2c1 (stereo unspecified) | i | i | i | . | i | . | .
COC(=O)c1c(N)[nH]c(C(=O)c2ccccc2)c1-c1ccccc1Br | -15 | 0 | -5 | . | -13 | . | .
COc1ccc(NC(=O)C2CCN(S(=O)(=O)c3c(C)noc3/C=C/N(C)C)CC2)cc1 | -25 | 10* | -2 | i | -9 | 16 | 11*
O=C(/C=C/c1ccc(OC(F)F)cc1)Nc1cccc(S(=O)(=O)N2CCOCC2)c1 | -8 | 6 | 15 | i | -4 | . | .
CCCCCCN1CCN(C2CN(Cc3cn(Cc4ccc(Cl)cc4)nn3)S(=O)(=O)C2)CC1 (stereo unspecified) | 7 | 8.9* | 4 | . | 6 | -3 | 0
Cc1cccc(NC(=S)N=Nc2c(O)[nH]c3ccccc23)c1 | 2 | 9.9* | 15 | i | 11* | 27* | 13*
CC1(C)Cc2cccc(Oc3cc(NN4CCCCC4)c([N+](=O)[O-])cc3[N+](=O)[O-])c2O1 | -1 | -6 | -5 | i | -2 | . | .
CCCn1nc(C(=O)Nc2cccc(S(=O)(=O)N(C)c3ccccc3)c2)c2ccccc2c1=O | -2 | 5 | -1 | . | 2 | . | .
COC(=O)C1=C(C)N(Cc2ccc(Br)cc2)C(=S)NC1c1ccc(F)cc1 (stereo unspecified) | -1 | 9.3* | 10 | . | 5 | 19 | 12*
O=[N+]([O-])c1ccc(CN2CCN(c3ccccc3)CC2)o1 | -3 | 1 | 3 | i | 1 | . | .
C[C@H](CO)N1C[C@H](C)[C@@H](CN(C)Cc2ccc(Oc3ccccc3)cc2)Oc2c(NC(=O)c3ccncc3)cccc2C1=O | 0 | 12* | 20 | . | 7 | 13 | 8
CCC[C@H]1CN(c2ccc(Br)cc2)C(=O)[C@@H]1CC(=O)Nc1ccc(OC)cc1 | 5 | -2 | -8 | . | 1 | . | .
O=C(Nc1cccc(Cl)c1)c1cccc(Oc2ccc([N+](=O)[O-])cc2Cl)c1 | 4 | 9.7* | 16 | i | 6 | 23* | 15*
